The list is not random: actives were taken first. Their share in the collection is about 7.5%.
VACV mCherry inh: qHTS for Stage-Specific Inhibitors of Vaccinia Orthopoxvirus: mCherry Reporter Primary qHTS. 310,000 tested, 0.63% active. Vaccinia virus mCherry reporter infection, fluorescence. Potency, µM (top dose mostly 36.5 µM), without a hit: at the highest dose activity change, negative = inhibition, most hits filed as inhibitors; calls by dose curve; tested in A549 cells; further: potency means the concentration at half of the fitted maximal effect; nearly all actives have a fitted effect of over 35% in size
FMDV antiviral: High Throughput Screening for Foot and Mouth Disease Virus Antivirals | FMDV antiviral cell-based qHTS | Potency, µM (highest dose often 57.9 µM), for inactives: top-dose activity change, negative = inhibition, usual class: inhibitors | 410,000 tested, 1.2% active | AID 1159524, 2015; calls by dose curve; tested in HEK293T cells; further: read-out not given here; potency means the concentration at half of the fitted maximal effect; nearly all actives have a fitted effect of over 45% in size
FBPA Giardia inh: qHTS Assay for Inhibitors of Fructose-1,6-bisphosphate Aldolase from Giardia Lamblia | A8B2U2 | purified Giardia FBPA | Potency, µM (top dose mostly 59.6 µM), inactives show at the highest dose activity, negative = inhibition, usual class: inhibitors | 290,000 tested, 0.71% active | AID 2451, 2010; further: potency means the concentration at half of the fitted maximal effect; nearly all actives have a fitted effect of over 55% in size
Target sequence (A8B2U2 whole entry, looked up): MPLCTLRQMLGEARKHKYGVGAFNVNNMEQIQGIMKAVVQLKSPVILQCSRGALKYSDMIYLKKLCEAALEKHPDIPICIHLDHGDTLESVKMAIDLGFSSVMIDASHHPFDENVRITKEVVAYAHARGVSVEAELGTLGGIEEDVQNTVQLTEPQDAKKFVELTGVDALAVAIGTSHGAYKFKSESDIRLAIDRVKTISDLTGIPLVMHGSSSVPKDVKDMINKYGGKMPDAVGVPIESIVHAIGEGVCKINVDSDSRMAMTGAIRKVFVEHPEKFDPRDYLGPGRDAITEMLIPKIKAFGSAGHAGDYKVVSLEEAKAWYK
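Giardia FBPA (40 nM reagent) was preincubated 10 min at RT with compound (up to 57.5 uM final), then substrate plus GAPDH/TPI/NAD/arsenate coupling system with diaphorase/resazurin was added; resorufin fluorescence (525/598 nm) was read after 20 min.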
Vaccinia Venus: qHTS for Stage-Specific Inhibitors of Vaccinia Orthopoxvirus: Venus Reporter Primary qHTS; AID 720580, 2013; Vaccinia virus Venus reporter expression, fluorescence; Potency, µM (top dose mostly 36.5 µM), for inactives: top-dose activity change, negative = inhibition, usual class: inhibitors; 330,000 tested, 0.46% active; calls by dose curve; tested in A549 cells; further: potency means the concentration at half of the fitted maximal effect; nearly all actives have a fitted effect of over 30% in size
HCMV inh: qHTS Assay for inhibitors of the human cytomegalovirus (HCMV); 410,000 tested, 4.5% active; activity change, negative = inhibition, % at 57.5 µM; AID 1259415, 2018; HFF cells, HCMV-luciferase reporter, 72 h; stronger effect = lower value; in the data active means activity change below about -60%; inconclusive means no clear call, values can overlap the other calls; inactive means above about -39%
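Compounds were evaluated in HFFs infected with an HCMV luciferase reporter virus (MOI 1 PFU/cell). Luciferase in lysates collected 72 h post infection served as the replication measure.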
HCV inh: qHTS Assay for Inhibitors of Hepatitis C Virus (HCV). Huh7.5.1 HCVcc-Cre infection, luciferase reporter, 44 h. Potency, µM (series often up to 41.8 µM), for inactives: at the highest dose activity change, negative = inhibition, actives largely listed as inhibitors. 340,000 tested, 3.4% active; further: potency means the concentration at half of the fitted maximal effect
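Infectious HCV cell culture screen: compound-treated cells (1,000/well, pre-plated 4 h) are infected with HCVcc-Cre at roughly 0.5 moi and grown 44 h. Infection is quantified by luciferase signal after 15 min substrate incubation at room temperature.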
An asterisk follows results filed as active; [ ] = dose if it differs, or a comment. Unless noted, the call rests on the fitted dose curve; in most records, active means well fitted curve in the direction sought with a large enough effect; inconclusive means small, poorly fitted or top-dose-only effect, or another doubt; inactive means no such curve, though single readings can be large; an effect the other way counts as inactive or inconclusive. On the % scale 0 is the no-effect control and ±100 the full control effect.

Screening Cc1ccccc1NC(=O)CN1C(=O)S/C(=C\c2cccn2-c2cccc(C(=O)O)c2)C1=O returned FMDV antiviral -10%, FBPA Giardia inh -12%, Vaccinia Venus 11%, HCMV inh -33 and HCV inh 15%.
C=CC(C)(O)CCCC(C)CCCC(C)CCCC(C)C (stereo not given) was read as VACV mCherry inh inactive, FMDV antiviral -23%, FBPA Giardia inh -4%, Vaccinia Venus -11%, HCMV inh -23 and HCV inh 3%.
For CCOC(=O)c1sc2nc(CC(=O)OC)nc(N3CCN(c4ccccn4)CC3)c2c1C the results were VACV mCherry inh -14%, FBPA Giardia inh -6%, Vaccinia Venus -13%, HCMV inh -28 and HCV inh -18%.
CCOC(=O)[C@]12CCC=C1N(Cc1ccc(Cl)cc1Cl)C(=O)[C@H](CC(=O)NCc1ccc(OC)c(OC)c1)C2 was read as VACV mCherry inh -26%, FMDV antiviral inconclusive, Vaccinia Venus -21% and HCMV inh -93*.
CC(=O)Nc1cccc(Nc2nc(-c3ccccc3)nc3ccccc23)c1 was read as VACV mCherry inh inconclusive, FMDV antiviral inconclusive, FBPA Giardia inh -4%, Vaccinia Venus -29%, HCMV inh 42 and HCV inh 6.3µM*.
CN(C)N=Nc1nc2c(c(=O)n(C)c(=O)n2C)n1CC1CO1 (stereo not given) was read as VACV mCherry inh inconclusive, FMDV antiviral -23%, FBPA Giardia inh 0%, Vaccinia Venus inconclusive, HCMV inh -77* and HCV inh 4µM*.
For CC(C)(C)C1=CC(=O)C(N2CCOCC2)=CC1=O the results were VACV mCherry inh inactive, FMDV antiviral inconclusive, FBPA Giardia inh 1.8µM*, Vaccinia Venus -13%, HCMV inh 63 and HCV inh -11%.
`CC(=O)N1N=C(c2ccccc2)CC1c1cn(Cc2ccccc2)c2ccccc12` (stereo not given) gave VACV mCherry inh inconclusive, FMDV antiviral 32µM*, FBPA Giardia inh -2%, Vaccinia Venus inconclusive, HCMV inh -87* and HCV inh 25µM*.
For N=c1n(CCN2CCCC2)c2ccccc2n1CC(O)c1ccco1 (stereo not given) the results were FMDV antiviral -2%, FBPA Giardia inh -18%, HCMV inh -22 and HCV inh inconclusive.
`CC(/C=N/NC(=O)Cn1cnc2ccccc21)=C\c1ccccc1` gave FMDV antiviral -8%, FBPA Giardia inh 1%, HCMV inh -70* and HCV inh -5%.
`Cc1ccc(Cn2c(SCC(=O)Nc3cccc(C)n3)nc3c2c(=O)n(C)c(=O)n3C)cc1` gave FBPA Giardia inh 5% and HCV inh -5%.
For CC(O)CSc1nc2c(c(=O)[nH]c(=O)n2C)n1CC(O)COc1ccccc1 (stereo not given) the results were FMDV antiviral -13%, FBPA Giardia inh 0%, HCMV inh -94* and HCV inh 14%.
For COc1cccc(C2C(C(=O)/C=C/c3ccco3)=C(O)C(=O)N2CCN2CCOCC2)c1 (stereo not given) the results were VACV mCherry inh inactive, FMDV antiviral -4%, FBPA Giardia inh inconclusive, Vaccinia Venus 3%, HCMV inh 0 and HCV inh -3%.
`CCc1nn(-c2ccccc2)c(=S)c2ccccc12` gave VACV mCherry inh inconclusive, FMDV antiviral -15%, FBPA Giardia inh 5%, Vaccinia Venus -12%, HCMV inh -63* and HCV inh inconclusive.
CC1CCC(C(C)C)C(OC(=O)C[n+]2cc(-c3ccc(Cl)cc3)n3c2CCCCC3)C1 (stereo not given) was read as VACV mCherry inh inactive, FMDV antiviral inconclusive, FBPA Giardia inh 7%, Vaccinia Venus -7%, HCMV inh -97* and HCV inh -17%.
Screening COc1cccc(-n2c(/C=C/c3ccccn3)nc3ccccc3c2=O)c1 returned VACV mCherry inh -11%, FMDV antiviral -29%, FBPA Giardia inh 2%, Vaccinia Venus -10%, HCMV inh inconclusive and HCV inh 13%.
`N/C(=N\OC(=O)C12CC3CC(CC(C3)C1)C2)c1ccccc1` gave FMDV antiviral 47%, FBPA Giardia inh 6%, HCMV inh 65 and HCV inh 5µM*.
`O=C(CSc1nnc(COc2ccc(Cl)cc2)o1)N1c2ccccc2CCc2ccccc21` gave VACV mCherry inh -29%[1.46 µM], FMDV antiviral 0%, FBPA Giardia inh 0%, Vaccinia Venus -29%, HCMV inh -16 and HCV inh 10µM*.
For CCN(C(=O)CSc1nc2ccccc2nc1Cc1ccc(F)cc1)c1cccc(C)c1 the results were VACV mCherry inh -7%, FMDV antiviral -27%, Vaccinia Venus -9% and HCMV inh 2.
For CCOc1cc(C(=S)N2CCOCC2)ccc1OC(=O)c1ccccc1 the results were FMDV antiviral -14%, FBPA Giardia inh 2%, HCMV inh 0 and HCV inh 12%.
Screening CCCN(C(=O)c1cc2c(s1)-c1c(C)cccc1OC2)c1ccc(OCC)cc1 returned VACV mCherry inh -10%, FMDV antiviral -28%, Vaccinia Venus -12% and HCMV inh 7.
Screening O=C(Nc1ccccc1F)c1coc(=O)c(Br)c1 returned VACV mCherry inh 6%, FMDV antiviral -27%, FBPA Giardia inh 2%, Vaccinia Venus 2%, HCMV inh -7 and HCV inh 31%.
`O=C(/C=C/c1ccc([N+](=O)[O-])cc1)Nc1ncc([N+](=O)[O-])s1` gave FMDV antiviral -72%, FBPA Giardia inh -16%, HCMV inh -113* and HCV inh 11µM*.
Screening COc1cc(CNCCO)ccc1OCC(=O)Nc1ccc(Br)cc1 returned FMDV antiviral 4%, FBPA Giardia inh 4%, HCMV inh 55 and HCV inh 5.6µM*.
`CC1CCc2[nH]c3ccc(C(=O)N(C)CC(=O)Nc4ccccc4Cl)cc3c2C1` (stereo not given) gave VACV mCherry inh -2%, FMDV antiviral -1%, Vaccinia Venus -18%, HCMV inh -8 and HCV inh inconclusive.
Screening Cc1ccc(S(=O)(=O)NC(=O)COc2cc(C)ccc2C(C)C)cc1 returned VACV mCherry inh -6%, FMDV antiviral -18%, FBPA Giardia inh 24%, Vaccinia Venus -3%, HCMV inh 2 and HCV inh 13%.
Screening Cc1cc(NC(=O)c2ccc(F)cc2)n(-c2ccccn2)n1 returned VACV mCherry inh -26%, FMDV antiviral -19%, FBPA Giardia inh 0%, Vaccinia Venus -14%, HCMV inh -14 and HCV inh 8.9µM*.

Source: PubChem
